Laboratory results: PubChem BioAssay
Active and inactive are the calls of the source.

Tests used:
[1] = target: Albumin (Bos taurus) (UniProt P02769); assay: compounds binding labelled BSA control protein – biochemical, small-molecule microarray, Alexa647 label, 635/667 nm fluorescence, artefact control for SMM control protein annotation, profiling panel (AID 1118); conditions: BSA-A647 binding, fluorescence 635 nm, higher = more signal;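 note: score merges 667 nm emission intensity and signal-to-noise per printed compound spot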
[2] = probe aXIP binding to arrayed compounds – biochemical, NeuroSMM set, 635/667 nm fluorescence, primary screen (AID 1119); conditions: small-molecule microarray, higher = more signal, called active from +8 up or from −8 down;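 note: probe is the protein aXip251-270 applied at 1 µg/mL to compound-printed slides; binding of probe to printed compounds measured as 667 nm fluorescence plus signal to noise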
[3] = probe aNOTCH3 binding on compound microarray – biochemical, small-molecule microarray, 635/667 nm fluorescence, primary screen (AID 1120); conditions: higher = more signal;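 note: probe is a biotin-tagged antibody raised against NOTCH3 rather than NOTCH3 protein; score merges spot fluorescence near 667 nm with spot signal to noise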
[4] = probe aNOTCH2 binding on compound microarray – biochemical, small-molecule microarray, 635/667 nm fluorescence, primary screen (AID 1121); conditions: higher = more signal;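 note: score merges feature fluorescence read at 667 nm with its signal to noise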
[5] = target: Carbonic anhydrase 2 (Homo sapiens) (UniProt P00918); assay: compounds binding carbonic anhydrase 2 – biochemical, small-molecule microarray, Alexa647-labelled CAII, profiling panel (AID 1122); conditions: CAII-A647 binding fluorescence, higher = more signal
[6] = COS7 lysate on small-molecule microarray, probe aHis, 635 nm (AID 1123); conditions: COS7 cell lysate, fluorescence, higher = more signal;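 note: z-score combines 667nm fluorescence intensity with signal-to-noise per printed compound spot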
[7] = probe aLAP1 signal on lysate-treated microarray – cell lysate, small-molecule microarray, COS7 lysate, primary screen (AID 1124); conditions: probe aLAP1, fluorescence, higher = more signal;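 note: lysate comes from COS7 cells expressing LAP1 and is applied at 0.3 µg/mL; score merges spot fluorescence near 667 nm with signal-to-noise over triplicate slides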
[8] = test system: Sam68 (KHDRBS1); assay: compounds binding KHDRBS1 protein – biochemical, small-molecule microarray, 635 nm fluorescence, primary screen (AID 1125); conditions: higher = more signal;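 note: score merges 667 nm channel intensity with signal to noise over triplicate slides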
[9] = test system: Chordin-like protein 2 (CHRDL2); assay: compounds binding chordin-like 2 – biochemical, small-molecule microarray, 635 nm fluorescence, primary screen (AID 1126); conditions: fluorescence 635 nm, higher = more signal;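 note: printed compound slides probed with Chrdl2 protein at 4 µg/mL for 1 h at 4 C; score merges 667 nm emission intensity with signal to noise over three replicate slides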
[10] = target: Concanavalin-A (Canavalia ensiformis) (UniProt P02866); assay: compounds binding concanavalin A lectin – biochemical, small-molecule microarray, Alexa647 label, 635 nm, artefact control for SMM control protein annotation, primary screen (AID 1127); conditions: ConA-A647 binding fluorescence, higher = more signal;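 note: z combines 667 nm emission intensity with signal-to-noise across three replicate slides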
[11] = compounds binding Alexa647 anti-His antibody – biochemical, small-molecule microarray, 635 nm fluorescence, artefact control for SMM control protein annotation, primary screen (AID 1128); conditions: higher = more signal;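 note: score merges feature fluorescence with signal-to-noise for each printed compound spot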
[12] = test system: Human papillomavirus type 1a E7 protein (residues 1-88); assay: HPV1a E7 small-molecule binders, primary screen, biochemical, small-molecule microarray, residues 1-88, 635 nm (AID 1129); conditions: small-molecule microarray binding, fluorescence 635 nm; higher = more signal
[13] = target: Focal adhesion kinase 1 (Homo sapiens) (UniProt Q05397); assay: PTK2 protein binding on printed compound slides – biochemical, small-molecule microarray, 635/667 nm fluorescence, BSA, DTT, primary screen (AID 1130); conditions: 635 nm fluorescence, higher = more signal;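 note: composite of spot emission at 667 nm and signal to noise over triplicate slides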
[14] = test system: Fibrinogen (Alexa647-labelled); assay: Alexa647-fibrinogen binding to printed small molecules – biochemical, small-molecule microarray, 635/667 nm fluorescence, artefact control for SMM control-protein annotation, profiling panel (AID 1131); conditions: fibrinogen-A647 binding fluorescence, higher = more signal;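 note: z-score merges 667 nm fluorescence with per-spot signal-to-noise over triplicate slides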
[15] = target: Follistatin (Homo sapiens) (UniProt P19883); assay: FST protein binding to printed compounds – biochemical, small-molecule microarray, 635/667 nm fluorescence, primary screen (AID 1132); conditions: 635 nm fluorescence, higher = more signal
[16] = target: Fibroblast growth factor 2 (Homo sapiens) (UniProt P09038); assay: basic fibroblast growth factor binding to printed compounds – biochemical, small-molecule microarray, 635/667 nm fluorescence, primary screen (AID 1133); conditions: FGF2, fluorescence 635/667, higher = more signal
[17] = JC-1 mitochondrial potential readout, lung cancer cells – cell-based, A549, JC-1 fluorescence, basal, 24 h, 100 nL, profiling panel (AID 1138); conditions: higher = more signal;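 note: A549 lung adenocarcinoma cells under basal conditions with no added stimulus; test concentration not given here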
[18] = test system: Lefty1; assay: Lefty1 protein binding to printed compounds – biochemical, small-molecule microarray, 635/667 nm fluorescence, primary screen (AID 1139); conditions: fluorescence 635/667, higher = more signal
[19] = test system: wheat germ agglutinin (Triticum aestivum), Alexa647-labelled; assay: Alexa647-WGA lectin binding to printed small molecules – biochemical, small-molecule microarray, 635/667 nm fluorescence, artefact control for SMM control-protein annotation, profiling panel (AID 1140); conditions: WGA-A647 binding, 635 nm fluorescence, higher = more signal;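 note: score merges 667 nm feature emission with signal to noise over triplicate slides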
[20] = target: Luciferin 4-monooxygenase (Photinus pyralis) (UniProt P08659); assay: inhibition of purified Photinus pyralis luciferase – biochemical, luminescence, purified enzyme, 2006 set, primary screen (AID 1141); conditions: purified firefly luciferase, SteadyGlo luminescence, 30 min; higher = more signal, called active from +8 up or from −8 down;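 note: cell-free assay with purified firefly luciferase at 100 ng per well in PBS; test concentration not given here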
Chain of Luciferin 4-monooxygenase (Photinus pyralis) (P08659 whole entry, looked up): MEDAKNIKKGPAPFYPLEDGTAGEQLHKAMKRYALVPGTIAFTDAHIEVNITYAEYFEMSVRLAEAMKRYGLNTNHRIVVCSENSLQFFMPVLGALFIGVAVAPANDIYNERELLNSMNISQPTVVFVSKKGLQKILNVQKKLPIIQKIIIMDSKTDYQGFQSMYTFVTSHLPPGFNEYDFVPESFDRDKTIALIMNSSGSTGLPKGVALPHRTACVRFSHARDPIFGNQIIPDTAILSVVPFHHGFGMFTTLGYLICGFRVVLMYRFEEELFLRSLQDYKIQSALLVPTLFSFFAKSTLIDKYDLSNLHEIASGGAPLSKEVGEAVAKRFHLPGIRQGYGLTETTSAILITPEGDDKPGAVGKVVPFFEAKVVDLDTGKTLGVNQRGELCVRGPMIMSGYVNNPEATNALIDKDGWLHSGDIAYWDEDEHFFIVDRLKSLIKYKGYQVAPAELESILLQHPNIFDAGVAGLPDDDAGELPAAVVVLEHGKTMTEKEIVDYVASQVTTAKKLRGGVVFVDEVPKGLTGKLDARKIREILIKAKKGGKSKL

Chain of Follistatin (Homo sapiens) (P19883 whole entry, looked up): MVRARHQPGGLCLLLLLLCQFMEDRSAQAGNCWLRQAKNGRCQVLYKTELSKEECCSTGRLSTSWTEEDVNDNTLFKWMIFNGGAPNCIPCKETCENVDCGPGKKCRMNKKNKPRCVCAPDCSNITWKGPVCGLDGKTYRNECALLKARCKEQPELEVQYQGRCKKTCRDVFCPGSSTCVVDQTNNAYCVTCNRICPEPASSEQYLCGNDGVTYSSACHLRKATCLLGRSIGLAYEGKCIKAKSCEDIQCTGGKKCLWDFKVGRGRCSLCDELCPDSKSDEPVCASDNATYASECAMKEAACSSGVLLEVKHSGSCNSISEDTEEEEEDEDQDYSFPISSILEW
Chain of Focal adhesion kinase 1 (Homo sapiens) (Q05397 whole entry, looked up): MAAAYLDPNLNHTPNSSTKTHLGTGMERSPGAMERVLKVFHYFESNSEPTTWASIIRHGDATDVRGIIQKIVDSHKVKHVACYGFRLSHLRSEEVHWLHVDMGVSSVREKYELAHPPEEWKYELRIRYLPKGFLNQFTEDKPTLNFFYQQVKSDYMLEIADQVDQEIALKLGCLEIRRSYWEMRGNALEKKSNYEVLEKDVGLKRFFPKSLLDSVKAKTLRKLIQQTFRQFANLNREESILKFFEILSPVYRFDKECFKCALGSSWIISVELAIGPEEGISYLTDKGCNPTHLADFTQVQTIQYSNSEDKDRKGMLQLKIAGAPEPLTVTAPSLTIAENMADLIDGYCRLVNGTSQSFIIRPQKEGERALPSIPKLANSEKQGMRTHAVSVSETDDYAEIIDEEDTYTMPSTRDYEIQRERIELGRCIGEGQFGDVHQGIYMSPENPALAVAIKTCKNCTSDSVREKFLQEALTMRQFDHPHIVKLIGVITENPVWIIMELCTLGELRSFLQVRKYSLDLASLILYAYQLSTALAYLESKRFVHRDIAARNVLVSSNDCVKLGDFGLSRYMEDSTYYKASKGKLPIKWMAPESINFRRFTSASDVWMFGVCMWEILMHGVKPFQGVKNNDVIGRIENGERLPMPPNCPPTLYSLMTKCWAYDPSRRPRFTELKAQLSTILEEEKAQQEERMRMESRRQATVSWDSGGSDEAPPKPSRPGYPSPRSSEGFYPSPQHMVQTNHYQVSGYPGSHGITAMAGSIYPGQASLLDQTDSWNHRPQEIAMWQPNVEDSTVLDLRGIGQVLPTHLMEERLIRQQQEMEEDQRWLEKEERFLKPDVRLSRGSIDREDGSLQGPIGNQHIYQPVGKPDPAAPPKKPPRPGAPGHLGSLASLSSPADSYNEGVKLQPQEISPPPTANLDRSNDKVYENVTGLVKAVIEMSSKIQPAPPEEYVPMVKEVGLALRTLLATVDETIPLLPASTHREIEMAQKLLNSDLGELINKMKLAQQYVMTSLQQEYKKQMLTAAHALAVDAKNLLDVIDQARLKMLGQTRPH
Chain of Fibroblast growth factor 2 (Homo sapiens) (P09038 whole entry, looked up): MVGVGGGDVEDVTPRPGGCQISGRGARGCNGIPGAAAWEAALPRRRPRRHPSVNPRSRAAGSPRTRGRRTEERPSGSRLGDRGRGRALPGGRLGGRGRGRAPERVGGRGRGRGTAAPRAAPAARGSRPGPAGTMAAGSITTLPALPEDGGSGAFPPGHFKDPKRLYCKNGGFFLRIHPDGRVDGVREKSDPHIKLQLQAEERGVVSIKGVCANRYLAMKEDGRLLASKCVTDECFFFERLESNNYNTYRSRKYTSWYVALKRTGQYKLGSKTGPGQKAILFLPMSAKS
Chain of Concanavalin-A (Canavalia ensiformis) (P02866 whole entry, looked up): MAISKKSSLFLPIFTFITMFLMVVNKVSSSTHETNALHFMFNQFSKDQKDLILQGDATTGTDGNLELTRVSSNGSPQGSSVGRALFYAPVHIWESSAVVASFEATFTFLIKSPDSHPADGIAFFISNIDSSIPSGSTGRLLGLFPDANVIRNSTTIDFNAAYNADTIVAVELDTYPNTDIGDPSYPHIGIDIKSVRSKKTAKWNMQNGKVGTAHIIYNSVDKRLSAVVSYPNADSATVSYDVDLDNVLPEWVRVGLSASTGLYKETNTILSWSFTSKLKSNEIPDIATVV
Chain of Albumin (Bos taurus) (P02769 whole entry, looked up): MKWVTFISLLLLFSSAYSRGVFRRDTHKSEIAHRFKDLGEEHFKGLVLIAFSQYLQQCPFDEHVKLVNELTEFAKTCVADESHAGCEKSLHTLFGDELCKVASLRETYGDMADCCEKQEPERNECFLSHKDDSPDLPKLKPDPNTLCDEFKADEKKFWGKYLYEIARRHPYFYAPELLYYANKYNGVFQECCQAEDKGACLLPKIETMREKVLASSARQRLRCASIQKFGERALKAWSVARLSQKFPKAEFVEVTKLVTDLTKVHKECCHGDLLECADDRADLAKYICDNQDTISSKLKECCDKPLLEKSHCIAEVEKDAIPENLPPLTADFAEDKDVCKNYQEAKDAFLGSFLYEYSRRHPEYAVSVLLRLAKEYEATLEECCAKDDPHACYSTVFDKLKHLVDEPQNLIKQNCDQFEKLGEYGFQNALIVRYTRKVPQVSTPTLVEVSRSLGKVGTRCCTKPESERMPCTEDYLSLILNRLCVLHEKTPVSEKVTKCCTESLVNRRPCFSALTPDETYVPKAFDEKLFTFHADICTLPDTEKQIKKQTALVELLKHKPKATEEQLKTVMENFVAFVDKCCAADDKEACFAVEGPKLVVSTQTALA

Row | SMILES | composite z-score [1] | composite Z-score [2] | composite z-score [3] | composite z-score [4] | composite z-score [5] | composite z-score [6] | composite z-score [7] | composite z-score [8] | composite z-score [9] | composite z-score [10] | composite z-score [11] | composite z-score [12] | composite z-score [13] | composite z-score [14] | composite z-score [15] | composite z-score [16] | z-score [17] | composite z-score [18] | composite z-score [19] | z-score [20]
1 | C[C@H]1NC(=O)[C@@]23C(=O)N[C@@H](Cc4ccccc4)C2[C@H](C)[C@@]2(C)O[C@H]2C3/C=C/C/C=C\CNC(=O)[C@H](Cc2ccccc2)NC1=O (stereo not given in full) | -0.474 | -0.721 (inactive) | -0.145 | -0.127 | 0.281 | 0.205 | 0.0898 | 0.127 | 0.636 | 0.501 | 0.624 | -0.0861 | -0.219 | 0.617 | 0.884 | 0.811 | -0.0755 | 0.942 | 0.404 | -0.203 (inactive)
2 | [N-]=[N+]=NCc1ccccc1C[C@@]1(C(=O)N2CCOCC2)N=C(c2ccc(OCCCO)cc2)O[C@@H]1c1ccccc1 | 0.851 | 0.879 (inactive) | 0.056 | 0.0012 | 0.617 | 2.92 | 0.491 | 1.11 | -0.577 | 1.08 | 3.12 | 1.18 | 0.406 | 0.884 | 0.734 | 0.399 | -0.667 | -0.379 | 0.529 | -0.469 (inactive)
3 | O=C1O[C@H](c2ccccc2)[C@H](c2ccccc2)N2[C@H]1[C@@H](C(=O)N1CCN(c3ncccn3)CC1)[C@]1(C(=O)Nc3ccc(C#CC4(O)CCCCCC4)cc31)[C@H]2c1ccc(OCCO)cc1 | 0.0591 | 6.42 (inactive) | 1.39 | 0.606 | 0.62 | 3.46 | 1.61 | 1.29 | 1.41 | 1.1 | 1.14 | 1.23 | 1.03 | 0.966 | 1.27 | 1.48 | -1.46 | 1.38 | 1.03 | -1.2 (inactive)
4 | COCCOC(=O)N1C(=O)[C@@]2(c3cc(C#Cc4ccc(OC)cc4)ccc31)[C@H](c1ccc(O)cc1)N1[C@H](c3ccccc3)[C@H](c3ccccc3)OC(=O)[C@H]1[C@@H]2C(=O)N1CCCCCCC1 | 0.802 | -0.182 (inactive) | 0.7 | -0.131 | 0.466 | 2.11 | 0.575 | 0.722 | -0.508 | 0.498 | -1.01 | 1.11 | 0.415 | 0.377 | 1.25 | 0.408 | -0.421 | 0.391 | 0.484 | -0.564 (inactive)
5 | CC(CO)N1C(=O)[C@@H]2[C@H]3C(=O)OCC=C[C@H]3OC23C=CCN(CCN2CCOCC2)C(=O)[C@@H]13 (stereo not given in full) | 0.138 | -0.0888 (inactive) | -0.152 | -0.117 | 0.302 | -1.05 | -0.586 | -0.0161 | -0.235 | -0.22 | 1.01 | -0.549 | -0.568 | -1.3 | 0.207 | -0.443 | 0.659 | 0.27 | 0.11 | -0.531 (inactive)
6 | CC(CO)N1C(=O)[C@@H]2[C@H]3C(=O)OCC=C[C@H]3OC23C=CCN(Cc2ccccc2)C(=O)[C@@H]13 (stereo not given in full) | 0.407 | -0.106 (inactive) | -0.308 | -0.22 | 0.905 | -0.851 | -0.419 | -1.17 | -0.42 | -0.325 | 0.543 | -0.696 | 0.769 | -0.854 | -0.139 | -0.173 | -0.376 | -0.279 | 0.22 | -3.05 (inactive)
7 | CCCC[C@@H]1C[C@H]1[C@@H](NC(=O)c1ccccc1)c1ccc(C(F)(F)F)cc1 | -0.0844 | -0.157 (inactive) | 0.0562 | -0.0698 | 0.009 | -0.511 | -0.134 | -1.5 | -1.15 | -0.917 | 0.581 | -0.551 | -0.0796 | -2.43 | -1 | -1.19 | -0.0527 | -0.549 | -0.331 | 0.286 (inactive)
8 | COCC1=C2[C@@H](CCc3ccccc3)OB(O)C[C@@H]2[C@@H]2C(=O)C=CC(=O)[C@@H]2C1 | 0.739 | -0.228 (inactive) | 0.334 | -0.12 | 0.295 | 0.883 | 0.481 | 1.31 | 0.0197 | 1.02 | 1.39 | 0.736 | 0.238 | 0.0217 | 0.648 | 0.519 | -1.23 | 0.654 | 0.982 | -3.14 (inactive)
9 | O=C1NC(=O)C2C1C=CC(C(O)c1ccco1)N2Nc1ccccn1 (stereo not given) | -0.176 | 0.0674 (inactive) | -0.133 | -0.0567 | 0.713 | 0.0264 | 0.861 | 0.14 | 0.146 | -0.0501 | -0.324 | -0.0286 | -0.429 | -0.17 | 0.292 | -0.127 | -0.109 | -0.042 | 0.325 | -1.42 (inactive)
10 | COCCCNC(=O)[C@]1(CCS(=O)(=O)c2ccccc2)N=C(c2ccc(OCCCO)cc2)O[C@@H]1c1ccccc1N=[N+]=[N-] | 1.02 | 0.778 (inactive) | 0.486 | -0.143 | 0.569 | 2.39 | 0.371 | 1.31 | -0.71 | 1.18 | 2.09 | 1.22 | -0.0436 | 0.996 | 0.794 | -0.138 | 0.789 | -0.279 | 1.13 | -10.1 (active)
11 | Cc1ccc(S[C@]2(C(=O)O)CC(=O)N(Cc3cc(C(F)(F)F)cc(C(F)(F)F)c3)[C@@H]2c2ccc(CO)cc2)cc1 | -1.78 | -0.483 (inactive) | -0.512 | -0.154 | 0.65 | 1.23 | 0.549 | -0.25 | -2.37 | -1.24 | -1.45 | -0.889 | -0.194 | -0.84 | -1.22 | -0.897 | -0.389 | -1.66 | -1.31 | -0.0278 (inactive)
